37 compounds from PubChem BioAssay (EPA / NIEHS) can be followed below.

Structures are written as SMILES. Several values for one entry are separate records, joined by “and”; a condition that tells them apart may be missing. Identical values can stand only once. Some structures have more than one record in an assay (separate samples or runs), and their calls can disagree. Activity calls are given as the source filed them. How the source made its calls: active means hit-call score of the fitted dose curve at least 0.9, where 1 is the maximum; inactive means score below 0.9.

The nature of the experiment: BSK_hDFCGF_SRB: Viability Assessment in the BioMAP Diversity Plus: hDFCGF Assay (AID 2283061). The note with it: primary human foreskin fibroblasts. The procedure: BSK_hDFCGF is a cell-based, multiplexed-readout assay that uses foreskin fibroblast, a human skin primary cell, with measurements taken at 24 hours after chemical dosing in a 96-well plate.BSK_hDFCGF_SRB is an assay component measured in the BSK_hDFCGF assay. It measures 0.1% sulforhodamine related to cell death using Sulforhodamine staining technology.Data from the assay component BSK_hDFCGF_SRB was analyzed into 1 assay endpoint. This assay endpoint, BSK_hDFCGF_SRB, was analyzed with bidirectional fitting relative to DMSO as the negative control and baseline of activity. Using a type of viability reporter, gain or loss-of-signal activity can be used to understand changes in the signaling. Furthermore, this assay endpoint can be referred to as a primary readout, because this assay has produced multiple assay endpoints where this one serves a signaling function. To generalize the intended target to other relatable targets, this assay endpoint is annotated to the cell morphology intended target family, where the subfamily is cell conformation.
The levels of cell surface (or secreted, indicated by the prefix "s") biomarker endpoints were measured by ELISA. Overt cytotoxicity to cells in confluent adherent cultures (all systems other than the BT system) was assessed by measuring total protein levels using sulforhodamine B (SRB) staining in parallel cultures at the time of biomarker measurements, indicated as SRB endpoints. For proliferation assays for adherent cell types, individual cell types are cultured at sub-confluence and relative cell numbers quantified by SRB staining at time points optimized for each system (48 h: 3C and CASM3C systems; 72 h: BT and HDF3CGF systems; 96 h: SAg system). SRB was performed by staining cells with 0.1% SRB after fixation with 10% TCA and reading wells at 560 nm.Viability and proliferation of PBMC (T cells) was quantified by Alamar Blue reduction for the SAg and BT systems. For PBMC viability (referred to as PBMC Cytotoxicity within the assay endpoint names), cells were plated (75,000/well in a 96-well plate) and then chemical samples added for 1 h before addition of activators, SEB and TSST-1 (20 ng/mL final concentration each). Cells were incubated for 90 h. Then, Alamar Blue (20 uL/well) (Invitrogen, Cat DAL1100) was added for 6 h, and the plates were read with a fluorescence microplate reader at 546/580 nm (excitation/emission). For PBMC proliferation, cells were plated and activated as above but incubated for only 16 h prior to addition of Alamar Blue. Plates were read after 6 h.
`NC(=O)N(O)[C@@H]1C=C[C@H](Oc2cccc(Oc3ccc(F)cc3)c2)C1`: the result was inactive.

For orientation: AC50 means the concentration giving half of the maximal activity seen. For `FC(F)(I)C(F)(F)C(F)(F)C(F)(F)C(F)(F)C(F)(F)I`, the AC50 was 5.33 µM (active) [middle of 5 runs].

As for `CCOC(=O)CC(O)(CC(=O)OCC)C(=O)OCC`, the result was inactive.

Take `CC(=O)CC(C)(C)O`: the outcome was inactive.

Turning to `OCCC(F)(F)C(F)(F)C(F)(F)C(F)(F)C(F)(F)C(F)(F)C(F)(F)C(F)(F)F`, the outcome was inactive; the half-maximal activity concentration (AC50) is 13.8 µM (active) and 15.5 µM (active).

`CCCCOCCO`: the result was inactive.

`CCCCCCCCCCCCCCCS(=O)(=O)Oc1ccccc1`: the result was inactive.

Take `CC(C)(C)c1cc(C(C)(C)C)c(O)c(C(C)(C)C)c1`: the AC50 was 32 µM (active).

With `COCC(C)O` (stereo not given), the result was inactive.

As for `c1ccc2cc3c(ccc4ccccc43)cc2c1`, the outcome was inactive.

As to `C[C@@H]1C[C@H]2[C@@H]3CCC4=CC(=O)C=C[C@]4(C)[C@@]3(F)[C@@H](O)C[C@]2(C)[C@@]1(O)C(=O)COP(=O)(O)O`, the concentration at half-maximal activity (AC50) was 3.28 µM (active) and the outcome was inactive.

For the compound `Cc1oc(-c2ccccc2)nc1CCOc1ccc(C[C@H](Nc2ccccc2C(=O)c2ccccc2)C(=O)O)cc1`, the half-maximal activity concentration (AC50) was 2.42 µM (active).

As for `CCc1ccc(CCOc2ccc(CC3SC(=O)NC3=O)cc2)nc1` (stereo not given), the result was inactive.

For `CC(C)(C)CC(C)(C)c1ccc(O)c(-n2nc3ccccc3n2)c1`, the AC50 is 9.39 µM (active).

In the case of `CC1=C(/C=C/C(C)=C/C=C/C(C)=C/C(=O)O)C(C)(C)CCC1`, the AC50 is 34.5 µM (active).

For the compound `C=C(C)C(=O)OCCC(F)(F)C(F)(F)C(F)(F)C(F)(F)C(F)(F)C(F)(F)F`, the outcome was inactive.

On to `CC(C)(C)c1cccc(C(C)(C)C)c1O`, for which the AC50 was 35.7 µM (active).

For `Cc1cc(C)c(O)c(C)c1`, the result was inactive.

For `CCCCCCCC(=O)O`, the outcome was inactive.

For `CCCCC(CC)COC(=O)CCCCC(=O)OCC(CC)CCCC` (stereo not given), the result was inactive.

Regarding `ClC1=C(Cl)C(Cl)(Cl)C(Cl)=C1Cl`, the AC50 was 12.8 µM (active).

In the case of `NC(=O)N1C(=O)C(C(=O)c2cc(Cl)cs2)c2cc(F)c(Cl)cc21` (stereo not given), the AC50 was 5.47 µM (active).

For the compound `Oc1cc2ccccc2c2ccccc12`, the AC50 is 3.24 µM (active).

Turning to `N#C[C@@H]1CC(F)(F)CN1C(=O)CNC1CC2CCC(C1)N2c1ncccn1` (stereo not given in full), the result was inactive.

For `CCCCCCCCCCCCc1ccccc1S(=O)(=O)O`, the half-maximal activity concentration (AC50) is 6.52 µM (active).

For `C#C[C@]1(O)CC[C@H]2[C@@H]3CCC4=CC(=O)CC[C@@H]4[C@H]3CC[C@@]21C`, the result was inactive.

Regarding `OC1CCC(C2CCCCC2)CC1` (stereo not given), the result was inactive.

On to `OCCC(F)(F)C(F)(F)C(F)(F)C(F)(F)C(F)(F)C(F)(F)F`, for which the result was inactive; the AC50 was 51.3 µM (active) and 46.8 µM (active).

With `O=c1c(-c2ccc(O)cc2)coc2cc(O)ccc12`, the result was inactive.

For `CCC(C)(C)C1CCC(O)CC1` (stereo not given), the outcome was inactive.

On to `Oc1cccc(O)c1`, for which the outcome was inactive.

`CCCOc1sc(C(=O)N2CCC(c3cc(CN)ccc3F)CC2)c(C)c1Br`: the half-maximal activity concentration (AC50) was 6.53 µM (active).

With `COC(=O)CCCCC(=O)OC`, the outcome was inactive.

With `CC(C)CCCCCCOC(=O)CCCCC(=O)OCCCCCCC(C)C`, the outcome was inactive.

As for `CCCCCCCCC(=O)O`, the outcome was inactive.

In the case of `Nc1cccc2c(N)cccc12`, the outcome was inactive.

`COc1ccc([N+](=O)[O-])cc1N`: the result was inactive.
